Data: PubChem BioAssay (Tox21)
Inconclusive results are not listed. Active and inactive are the calls of the source. Unless noted, calls follow the shape of the full dose curve.

Assays:
[1] = Nuclear factor erythroid 2-related factor 2/antioxidant responsive element (Nrf2/ARE) small molecule agonists: qHTS cell viability counter screen in human keratinocytes (AID 1919968; active = well fitted curve in the direction sought with a large enough effect in the repeat runs; an effect the other way counts as inactive or inconclusive; also: nearly all actives have a fitted effect of over 55% in size; also: potency is read from the fitted curve at half-maximal effect)
Outline: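 Viability counter-screen: KeratinoSens reporter cells, DMSO-delivered compounds, 23 h at 37 C, CellTiter-Fluor fluorescence.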

[2] = Nuclear factor erythroid 2-related factor 2/antioxidant responsive element (Nrf2/ARE) small molecule agonists: luciferase reporter gene qHTS assay in human keratinocytes (AID 1919969); also: nearly all actives have a fitted effect of over 35% in size; also: potency is read from the fitted curve at half-maximal effect
[3] = biological target: Gonadotropin-releasing hormone receptor (Homo sapiens) (UniProt P30968); experiment: Human gonadotropin-releasing hormone receptor (GnRHR) small molecule agonists, calcium flux assay in GnRHR-HEK293 cells (AID 1920063); also: nearly all actives have a fitted effect of over 35% in size; also: potency is read from the fitted curve at half-maximal effect
Outline: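 Tox21-format agonist screen using human GnRHR-expressing HEK293 cells and a fluorescent calcium dye; kinetic 3-min fluorescence reading after compound addition, 15-point concentration series run in triplicate.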

[4] = biological target: KiSS-1 receptor (Homo sapiens) (UniProt Q969F8); experiment: Human kisspeptin (KISS1R) small molecule agonists, calcium flux assay in KISS1R-HEK293 cells (AID 1920064; active = well fitted curve in the direction sought with a large enough effect in the repeat runs; an effect the other way counts as inactive or inconclusive)
Outline: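 Intracellular calcium mobilization in KISS1R-HEK293 cells was recorded by fluorescence (Ex/Em 480/540) for 3 min following compound addition to cells pre-loaded 1 h with calcium dye.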

[5] = p53 small molecule agonists, cell-based qHTS assay with human liver microsomes: qHTS cell viability counter screen (AID 1963579); also: nearly all actives have a fitted effect of over 45% in size; also: potency is read from the fitted curve at half-maximal effect
Outline: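 Cells carrying the p53 response-element beta-lactamase reporter are treated for 16 h at 37 C with test compounds in the presence of human liver microsomes and NADPH (both 0.5 mg/mL final); ATP-based CellTiter-Glo luminescence then reports viability.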

[6] = p53 small molecule agonists, cell-based qHTS assay: qHTS cell viability counter screen (AID 1963581); also: nearly all actives have a fitted effect of over 45% in size; also: potency is read from the fitted curve at half-maximal effect
Outline: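 Compounds are pinned onto HCT-116 p53RE-bla cells and left 16 h at 37 C. Following the reporter FRET read, ATP is quantified by CellTiter-Glo luminescence after 30 min at room temperature.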

[7] = biological target: 5-hydroxytryptamine receptor 2A (Homo sapiens) (UniProt P28223); experiment: 5-hydroxytryptamine receptor 2A (HTR2A) small molecule antagonists, cell-based qHTS assay (AID 1963586); also: nearly all actives have a fitted effect of over 45% in size
Outline: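 Antagonist-mode intracellular calcium assay: DOI (4 nM) added after 5 min compound pre-incubation at room temperature to dye-loaded HTR2A-CHO cells. Fluorescence followed for 3 min, sampled every second.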

[8] = biological target: Muscarinic acetylcholine receptor M1 (Homo sapiens) (UniProt P11229); experiment: Cholinergic receptor muscarinic 1 (CHRM1) small molecule antagonists, cell-based qHTS assay (AID 1963588); also: nearly all actives have a fitted effect of over 40% in size
Outline: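 CHRM1-CHO calcium-flux assay, antagonist mode. Cells were seeded 18 h, dye-loaded 1 h at 37 C and given compound for 5 min at RT, then acetylcholine was added at 50nM. FDSS fluorescence was read 3 min; 15 concentrations, three runs.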

[9] = biological target: Muscarinic acetylcholine receptor M1 (Homo sapiens) (UniProt P11229); experiment: Cholinergic receptor muscarinic 1 (CHRM1) small molecule agonists, cell-based qHTS assay (AID 1963589); also: nearly all actives have a fitted effect of over 35% in size
Outline: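 Stable CHRM1-CHO cells (human receptor) were incubated 18 h, dye-loaded for 1 h at 37 C and exposed to test compounds for agonist activity, with calcium-dependent fluorescence followed kinetically.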

[10] = biological target: D(2) dopamine receptor (Homo sapiens) (UniProt P14416); experiment: Dopamine D2 receptor (DRD2) small molecule agonists, cell-based qHTS assay (AID 1963594); also: nearly all actives have a fitted effect of over 35% in size
Outline: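 cAMP accumulation in DRD2-HEK293 cells measured by HTRF after 1 h detection; compounds added 10 min before NKH477 (200nM […]) forskolin-analogue stimulation, 30 min at room temperature, with Ro20-1724 present at 0.1 mM final.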

[11] = biological target: D(2) dopamine receptor (Homo sapiens) (UniProt P14416); experiment: Dopamine D2 receptor (DRD2) small molecule antagonists, cell-based qHTS assay (AID 1963595; active = well fitted inhibition curve with a large enough effect in the signal ratio in the repeat runs, with a control signal flat; the % refers to the signal ratio)
Outline: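 DRD2-HEK293; 0.1 mM Ro20-1724; cpd 10 min RT; NKH477 200 nM + quinpirole 12 nM, 30 min RT; HTRF cAMP (cAMP-d2/anti-cAMP cryptate), 665/620 nm ratio after 1 h.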

[12] = p53 small molecule agonists, cell-based qHTS assay with rat liver microsomes: qHTS cell viability counter screen (AID 1963580); also: nearly all actives have a fitted effect of over 45% in size
Outline: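 Intracellular ATP, by CellTiter-Glo luminescence, defines viability. HCT-116 p53RE-bla cells, 4,000 per well, were compound-treated in the presence of rat liver microsomes and NADPH for 16 h at 37 C.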

[13] = biological target: 5-hydroxytryptamine receptor 2A (Homo sapiens) (UniProt P28223); experiment: 5-hydroxytryptamine receptor 2A (HTR2A) small molecule agonists, cell-based qHTS assay (AID 1963587); also: nearly all actives have a fitted effect of over 30% in size
Outline: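 Kinetic calcium-flux fluorescence (2 min, 1 sec intervals) after compound addition in agonist mode. HTR2A-CHO cells were cultured 18 h, then dye-loaded 1 h at 37 C.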

[14] = cAMP Responsive Elements (CRE) small molecule agonists, cell-based qHTS assay (AID 1963590)
Outline: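 FRET-based beta-lactamase readout (LiveBLAzer B/G, 2 h RT) quantified CRE activation in HEK 293T CRE-bla cells after 3 h treatment with DMSO-dissolved compounds.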

[15] = cAMP Responsive Elements (CRE) small molecule antagonists, cell-based qHTS assay (AID 1963591; active = well fitted inhibition curve with a large enough effect in the signal ratio in the repeat runs, not every such curve was filed as active; the % refers to the signal ratio)
Outline: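 qHTS in CRE-bla HEK 293T cells: compound in DMSO, then 0.25 uM NKH477 (final), 3 h at 37 °C/5% CO2; beta-lactamase FRET read-out after 2 h substrate incubation.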

[16] = biological target: Beta-2 adrenergic receptor (Homo sapiens) (UniProt P07550); experiment: Adrenergic beta2 receptor (ADRB2) small molecule antagonists, cell-based qHTS assay (AID 1963592); also: series mostly up to about 92 µM; nearly all actives have a fitted effect of over 50% in size
Outline: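 Cells (CHO, stable ADRB2 overexpression) incubated 18-20hr at 37C; compounds added from DMSO; agonist mix (1nM isoproterenol, 100uM IBMX, 25uM Ro-20-1724) added; 0.5hr RT; d2-cAMP and anti-cAMP-cryptate added; 1hr RT; 665/615 nm read.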

[17] = biological target: Beta-2 adrenergic receptor (Homo sapiens) (UniProt P07550); experiment: Adrenergic beta2 receptor (ADRB2) small molecule agonists, cell-based qHTS assay (AID 1963593);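 also: CHO cells stably overexpressing human ADRB2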
Outline: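 CHO cells stably over-expressing ADRB2 were plated overnight at 37C, then dosed with compounds plus a stimulation mix containing 100uM IBMX and 25uM Ro-20-1724 for 0.5hr at room temperature. cAMP was measured by HTRF competition, 1hr.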

[18] = G protein-coupled receptor (GPCR) small molecule agonists, calcium flux assay: HEK293 wild type cell line counter screen (AID 1920065)
Outline: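 In this agonist-mode screen, ATP is the positive control and DMSO the vehicle. Cells grow 18 h before a 1 h dye incubation at 37 C; signal is taken at Ex/Em 480/540 over 3 min.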

[19] = p53 small molecule agonists, cell-based qHTS assay (AID 1963582; active = well fitted activation curve with a large enough effect in the signal ratio in the repeat runs, not every such curve was filed as active; the % refers to the signal ratio)
Outline: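 Agonist activity was scored from beta-lactamase FRET fluorescence in p53RE-bla cells treated 16 h at 37 C with compounds in DMSO, substrate incubation being 2 h at room temperature.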

[20] = p53 small molecule agonists, cell-based qHTS assay with rat liver microsomes (AID 1963578)
Outline: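 Read-out is beta-lactamase reporter fluorescence (LiveBLAzer, 2 h, room temperature, dark) in p53RE-bla cells treated 16 h at 37 C with compound, rat liver microsomes and NADPH, both 0.5 mg/mL final.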
% is scaled to controls: 0 for no effect and ±100 for the full control effect.

Beta-2 adrenergic receptor (Homo sapiens), sequence (P07550 whole entry, looked up): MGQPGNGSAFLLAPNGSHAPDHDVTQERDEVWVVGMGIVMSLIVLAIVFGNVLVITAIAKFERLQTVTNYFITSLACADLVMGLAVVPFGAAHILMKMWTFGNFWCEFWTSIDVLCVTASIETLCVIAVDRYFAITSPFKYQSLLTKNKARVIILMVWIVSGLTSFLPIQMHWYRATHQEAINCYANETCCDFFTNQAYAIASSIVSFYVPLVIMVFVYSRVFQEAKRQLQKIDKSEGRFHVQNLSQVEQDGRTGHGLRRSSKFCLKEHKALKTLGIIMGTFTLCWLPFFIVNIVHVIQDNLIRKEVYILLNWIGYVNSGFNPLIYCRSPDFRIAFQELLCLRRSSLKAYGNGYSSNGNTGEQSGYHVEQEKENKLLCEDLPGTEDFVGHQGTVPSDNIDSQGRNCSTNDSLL
D(2) dopamine receptor (Homo sapiens), sequence (P14416 whole entry, looked up): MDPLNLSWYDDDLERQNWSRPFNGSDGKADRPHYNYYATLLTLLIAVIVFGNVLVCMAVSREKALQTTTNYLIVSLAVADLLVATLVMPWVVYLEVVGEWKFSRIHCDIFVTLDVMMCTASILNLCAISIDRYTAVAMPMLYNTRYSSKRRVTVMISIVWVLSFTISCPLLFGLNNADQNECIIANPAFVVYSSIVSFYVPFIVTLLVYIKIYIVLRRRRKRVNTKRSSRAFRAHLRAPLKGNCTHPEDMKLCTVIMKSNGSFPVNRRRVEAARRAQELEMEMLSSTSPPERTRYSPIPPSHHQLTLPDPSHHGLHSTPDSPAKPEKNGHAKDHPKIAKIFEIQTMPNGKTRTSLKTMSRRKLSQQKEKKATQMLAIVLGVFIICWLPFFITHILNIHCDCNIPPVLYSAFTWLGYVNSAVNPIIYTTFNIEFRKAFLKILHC
KiSS-1 receptor (Homo sapiens), sequence (Q969F8 whole entry, looked up): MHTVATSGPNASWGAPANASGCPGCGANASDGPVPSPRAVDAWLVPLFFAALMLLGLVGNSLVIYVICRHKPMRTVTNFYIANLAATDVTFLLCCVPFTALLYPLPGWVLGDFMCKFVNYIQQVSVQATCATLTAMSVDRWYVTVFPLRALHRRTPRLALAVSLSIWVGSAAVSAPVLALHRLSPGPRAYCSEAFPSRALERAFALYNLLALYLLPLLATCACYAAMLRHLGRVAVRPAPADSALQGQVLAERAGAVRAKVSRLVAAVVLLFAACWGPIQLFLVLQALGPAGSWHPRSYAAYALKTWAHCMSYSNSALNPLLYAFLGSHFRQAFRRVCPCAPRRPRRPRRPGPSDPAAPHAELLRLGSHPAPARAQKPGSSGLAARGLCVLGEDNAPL
Muscarinic acetylcholine receptor M1 (Homo sapiens), sequence (P11229 whole entry, looked up): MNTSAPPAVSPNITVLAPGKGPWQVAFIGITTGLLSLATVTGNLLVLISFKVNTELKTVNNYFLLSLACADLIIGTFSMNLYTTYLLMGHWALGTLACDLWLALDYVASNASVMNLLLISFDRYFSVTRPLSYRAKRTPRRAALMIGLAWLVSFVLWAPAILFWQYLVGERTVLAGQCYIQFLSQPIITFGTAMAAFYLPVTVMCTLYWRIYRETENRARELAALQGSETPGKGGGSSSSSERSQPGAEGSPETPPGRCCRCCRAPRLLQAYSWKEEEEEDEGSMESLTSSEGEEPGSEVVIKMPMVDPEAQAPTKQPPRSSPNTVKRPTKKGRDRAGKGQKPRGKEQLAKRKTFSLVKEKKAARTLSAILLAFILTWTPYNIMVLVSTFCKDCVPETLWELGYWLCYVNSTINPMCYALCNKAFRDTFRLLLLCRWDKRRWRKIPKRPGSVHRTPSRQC
Gonadotropin-releasing hormone receptor (Homo sapiens), sequence (P30968 whole entry, looked up): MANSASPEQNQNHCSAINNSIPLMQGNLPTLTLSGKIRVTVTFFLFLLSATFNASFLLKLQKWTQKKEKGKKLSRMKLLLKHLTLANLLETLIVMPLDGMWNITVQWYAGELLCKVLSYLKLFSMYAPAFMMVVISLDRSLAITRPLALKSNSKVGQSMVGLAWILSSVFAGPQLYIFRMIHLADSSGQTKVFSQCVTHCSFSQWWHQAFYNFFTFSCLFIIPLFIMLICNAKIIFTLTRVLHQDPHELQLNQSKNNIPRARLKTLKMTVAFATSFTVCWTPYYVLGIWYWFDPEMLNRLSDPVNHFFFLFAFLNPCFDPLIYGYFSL
5-hydroxytryptamine receptor 2A (Homo sapiens), sequence (P28223 whole entry, looked up): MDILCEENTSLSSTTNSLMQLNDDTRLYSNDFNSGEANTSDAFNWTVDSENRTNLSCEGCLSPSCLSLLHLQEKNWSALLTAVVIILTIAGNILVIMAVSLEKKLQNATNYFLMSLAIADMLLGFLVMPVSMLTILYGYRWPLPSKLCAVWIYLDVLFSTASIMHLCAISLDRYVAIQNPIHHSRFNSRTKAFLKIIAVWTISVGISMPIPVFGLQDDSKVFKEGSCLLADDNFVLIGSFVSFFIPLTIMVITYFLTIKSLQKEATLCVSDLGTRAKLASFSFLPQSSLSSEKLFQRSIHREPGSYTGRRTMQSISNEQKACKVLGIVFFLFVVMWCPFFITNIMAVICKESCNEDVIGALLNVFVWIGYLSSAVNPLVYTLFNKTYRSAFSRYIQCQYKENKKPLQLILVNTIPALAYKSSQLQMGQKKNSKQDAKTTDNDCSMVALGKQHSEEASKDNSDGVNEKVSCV

O=[N+]([O-])c1cc(C2CCCCC2)c(O)c([N+](=O)[O-])c1
active: Potency [1] 19.3 µM | Potency [2] 13.6 µM | Potency [3] 38.8 µM | Potency [5] 20.4 µM | Potency [6] 20.4 µM
inactive: Potency [4] | Potency [7] | Potency [8] | Potency [9] | Potency [10] | Potency [11]

CCCCC[Si](OCC)(OCC)OCC
inactive: Potency [1] | Potency [2] | Potency [3] | Potency [4] | Potency [5] | Potency [12] | Potency [6] | Potency [7] | Potency [13] | Potency [8] | Potency [9] | Potency [14] | Potency [15] | Potency [16] | Potency [17] | Potency [10] | Potency [11]

CCC(C)C(C)=O (stereo not drawn)
inactive: Potency [1] | Potency [2] | Potency [3] | Potency [4] | Potency [5] | Potency [12] | Potency [6] | Potency [7] | Potency [13] | Potency [8] | Potency [9] | Potency [14] | Potency [15] | Potency [17] | Potency [10] | Potency [11]

NC(CSCC(=O)O)C(=O)O (stereo not drawn)
inactive: Potency [1] | Potency [2] | Potency [3] | Potency [18] | Potency [5] | Potency [12] | Potency [6] | Potency [19] | Potency [7] | Potency [13] | Potency [8] | Potency [9] | Potency [14] | Potency [15] | Potency [16] | Potency [10] | Potency [11]

O=S(=O)(O)c1cc(S(=O)(=O)O)c2ccc3c(S(=O)(=O)O)cc(S(=O)(=O)O)c4ccc1c2c43
inactive: activity change, negative = cytotoxicity [1] 0.791% [at 19 µM] | activity, positive = activation [2] -1.98% [at 19 µM] | activity change [3] 0.0619% [at 11.8 µM, active compounds read high] | activation [18] 0.205% [at 11.8 µM] | activity change, negative = cytotoxicity [5] -2.1% [at 13.5 µM] | activity change, negative = cytotoxicity [12] 1.49% [at 13.5 µM] | activity change, negative = cytotoxicity [6] -29.1% [at 13.5 µM] | activation [19] 4.26% [at 13.5 µM] | activity, negative = inhibition [7] -5.22% [at 12.7 µM] | activation [13] -0.138% [at 15.9 µM] | activity, negative = inhibition [8] -5.56% [at 12.6 µM] | activation [14] 0.24% [at 19 µM] | activity change, negative = inhibition [15] -8.72% [at 18.9 µM] | activity change, negative = inhibition [16] 1.38% [at 19 µM] | activation [17] -12.6% [at 19 µM] | activation [10] 0.241% [at 19 µM] | activity change, negative = inhibition [11] -2.86% [at 18.9 µM]

C=CCOCC(O)CCl (stereo not drawn)
inactive: Potency [1] | Potency [2] | Potency [3] | Potency [18] | Potency [5] | Potency [12] | Potency [6] | Potency [19] | Potency [7] | Potency [13] | Potency [8] | Potency [9] | Potency [14] | Potency [15] | Potency [16] | Potency [10] | Potency [11]

CCCNCCC
inactive: Potency [1] | Potency [2] | Potency [3] | Potency [18] | Potency [5] | Potency [12] | Potency [6] | Potency [7] | Potency [13] | Potency [8] | Potency [9] | Potency [14] | Potency [15] | Potency [16] | Potency [10] | Potency [11]

CCN1CCN(C(=O)N[C@@H](C(=O)N[C@@H]2C(=O)N3C(C(=O)O)=C(CSc4nnnn4C)CS[C@H]23)c2ccc(O)cc2)C(=O)C1=O
inactive: Potency [1] | Potency [2] | Potency [3] | Potency [18] | Potency [20] | Potency [5] | Potency [12] | Potency [6] | Potency [19] | Potency [7] | Potency [13] | Potency [9] | Potency [14] | Potency [15] | Potency [16] | Potency [10] | Potency [11]
